Laboratory results taken from PubChem BioAssay.
Activity calls are given as the source filed them. Cut-off read from the data, not from the text of the source: active = parasite load remaining mostly below about 12% (no sharp cut-off); inactive = mostly above about 10%. Numbered stars: 1 amine (or outer) side, 2 acyl side, 3 side chain; on linkers, the order of the positions; unused ones are H or OH. Bridge positions count the residues as written; N and C are the ends. Square brackets hold non-standard residues; d marks the D form. Peptide text beside a SMILES is read from it. * marks the point of attachment. Heptanoyl(6-Me) = CC(C)CCCCC(=O)*; X3 = CC(C)C(CN[*:1])C(=O)[*:2]; Dab = NCC[CH](N)C(=O)O

Test: P. berghei load reduction in hepatocytes – cell-based, HepG2, luciferase luminescence, HepG2 viability, primary screen (AID 624349);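 note: 100% = mean of DMSO negative control wells on the same plate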
Settings: P. berghei liver stage in HepG2, luciferase luminescence, concentration not given here; parasite load remaining: stronger effect = lower value; viability: measured here: HepG2 viability without parasites

| Compound | parasite load remaining | viability |
| --- | --- | --- |
| Cc1nc(-c2ccccc2)c(-c2ccncc2)o1 | 46.9% (inactive) | 64.2% |
| Cc1cc(Nc2nc(-c3ccccc3)nc3ccccc23)n[nH]1 | 33.3% (inactive) | 117% |
| CCCOc1ccc(/C=C2\SC(=O)NC2=O)cc1 | 54.3% (inactive) | 111% |
| O=C1NC(=O)c2c1c(-c1ccccc1Cl)cc1[nH]c3ccc(O)cc3c21 | 32.6% (inactive) | 81% |
| CCCC(=O)Oc1ccc2[nH]c(C(=O)c3cc4ccccc4[nH]3)cc2c1 | 38.9% (inactive) | 104% |
| O=C1c2ccccc2-c2nc3nnnn3nc21 | -1.07% (inactive) | 0.01% |
| CC(=O)c1ccc(N2CCOCC2)cc1O | 38.3% (inactive) | 110% |
| N#Cc1cnc2cnc(NCc3cccnc3)cc2c1NC1CCCCCC1 | 36% (inactive) | 65.1% |
| Cc1nc2cc3nc(-c4cccs4)cnc3cc2n1C | 6.62% (active) | 168% |
| OCC(O)CCO/N=C1/C(c2c(O)[nH]c3ccccc23)=Nc2ccccc21 (centres undefined) | 25.4% (inactive) | 80.9% |
| N=c1ccn2c(n1)O[C@@H]1C2O[C@H](CO)[C@H]1O (some centres undefined) | 234% (inactive) | 85% |
| CC(C)CCCCC(=O)NC(CCN)C(=O)NC(C(=O)NC(CCN)C(=O)NC1CCNC(=O)C(C(C)O)NC(=O)C(CCN)NC(=O)C(CCN)NC(=O)C(C(C)C)CNC(=O)C(CC(C)C)NC(=O)C(CCN)NC1=O)C(C)O (centres undefined) ({Heptanoyl(6-Me)}-[Dab]T[Dab][Dab][Dab]L[X3][Dab][Dab]T; lactam 4-C; configuration not given here) | 68.1% (inactive) | 75.2% |
| Ic1cccc(CSc2nnc(-c3ccncc3)o2)c1 | 20.8% (inactive) | 98.7% |
| NCCCn1cc(C2=C(c3c[nH]c4ccccc34)C(=O)NC2=O)c2ccccc21 | 53.3% (inactive) | 148% |
| CC(C)n1cnc2c(Nc3cccc(Cl)c3)nc(NCCO)nc21 | 37.9% (inactive) | 90.9% |
| COC1[C@@H](OC)C[C@H](C)[C@@H](OC)C2=CC(=O)C=C(NC(=O)/C(C)=C/C=C\C(OC)[C@@H](OC(N)=O)/C(C)=C/[C@@H]1C)C2=O (some centres undefined) | 25.3% (inactive) | 84.1% |
| Cn1sc(=O)n(Cc2ccccc2)c1=O | 33% (inactive) | 94.4% |
| CCCCc1c(-c2ccc(O)cc2)[nH]c2nccnc12 | 46.4% (inactive) | 112% |
| CC(C)C(CO)Nc1nc(Nc2cccc(Cl)c2)c2ncn(C(C)C)c2n1 (centres undefined) | 30.5% (inactive) | 63.2% |
| Cn1cnc2cc3c(Nc4cccc(Br)c4)ncnc3cc21 | 14.5% (inactive) | 165% |
| O=C1NC(=O)C(c2cn(CCCn3ccnc3)c3ccccc23)=C1Nc1ccccc1 | 35% (inactive) | 61.8% |

| Compound | parasite load remaining | viability |
| --- | --- | --- |
| COc1ccc(S(=O)(=O)Nc2ccccc2CN(C)C/C=C/c2ccc(Cl)cc2)cc1 | 36.4% (inactive) | 93.6% |
| COc1cc(Nc2ncc3ccn(-c4cccc(CCC#N)c4)c3n2)cc(OC)c1OC | 50.6% (inactive) | 164% |
| Cc1ncc2ccccc2c1C#N | 44.1% (inactive) | 86.2% |
| Nc1nc(Nc2ccc(S(N)(=O)=O)cc2)nn1C(=S)Nc1c(F)cccc1F | 8.25% (active) | 93.1% |
| Cc1nc(N)sc1-c1ccnc(Nc2cccc([N+](=O)[O-])c2)n1 | 60.6% (inactive) | 87.6% |
| CNc1cc2c(Nc3cccc(Br)c3)ncnc2cn1 | 49.2% (inactive) | 157% |
| CCOc1cc2ncnc(Nc3cccc(Br)c3)c2cc1OCC | 50.2% (inactive) | 132% |
| CC[C@@H](CO)Nc1nc(NCc2ccc(-c3ccccn3)cc2)c2ncn(C(C)C)c2n1 | 181% (inactive) | 75.3% |
| COc1cc2ncnc(Nc3ccc(OCc4ccccc4)cc3)c2cc1OC | 51.2% (inactive) | 119% |
| CN(C)c1ccc(/C=C2/C(=O)Nc3ccccc32)cc1 | 34.8% (inactive) | 126% |
| CCN(CC)C(=O)c1ccc(Nc2nc(OCC3CCCCC3)c3[nH]cnc3n2)cc1 | 41.1% (inactive) | 89.4% |
| Cn1nc2c3c(cccc31)C(=O)c1ccccc1-2 | 28.1% (inactive) | 83.8% |
| c1ccc(-c2cnc(Nc3ccc(OCCN4CCCC4)cc3)s2)cc1 | 46.3% (inactive) | 100% |
| O=C1C(C2=C3C(=Nc4ccccc43)/C(=C\c3ccc(O)cc3)C2=O)=C2C(=Nc3ccccc32)/C1=C\c1ccc(O)cc1 | 52% (inactive) | 71.2% |
| COC1=C[C@]23CCCN2CCc2cc4c(cc2[C@]3(C)C1OC(=O)[C@@](O)(CCCC(C)(C)O)CC(=O)O)OCO4 (some centres undefined) | -0.16% (inactive) | 37.5% |
| Nc1n[nH]c(N)c1N=Nc1ccc(O)cc1 | 23.7% (inactive) | 93.1% |
| O=C1NC(=O)/C(=C/c2ccc3c(c2)OCO3)S1 | 37.6% (inactive) | 63.8% |
| COc1cc2ncnc(Nc3ccc(NC(=O)c4ccccc4)cc3)c2cc1OC | 41.1% (inactive) | 100% |
| NS(=O)(=O)c1ccc(N=Nc2c(O)[nH]c3ccc(Br)cc23)cc1 | 34% (inactive) | 161% |
| O=C(Nc1ccc(Cl)cc1)c1ccccc1NCc1ccncc1 | 39.8% (inactive) | 69% |
| O=C1NC(=O)C(c2cn(CCCO)c3ncccc23)=C1c1cnccn1 | 39.6% (inactive) | 97.4% |

| Compound | parasite load remaining | viability |
| --- | --- | --- |
| O=C(O)c1ccc2c3c1cccc3c(=O)n1c3ccccc3nc21 | 44% (inactive) | 75.2% |
| CO[C@H]1C[C@@H]2CC[C@@H](C)[C@@](O)(O2)C(=O)C(=O)N2CCCC[C@H]2C(=O)O[C@H](C(C)C[C@H]2CC[C@@H](O)[C@H](OC)C2)CC(=O)[C@H](C)/C=C(\C)[C@@H](O)[C@@H](OC)C(=O)[C@H](C)C[C@H](C)/C=C/C=C/C=C/1C (some centres undefined) | 45.4% (inactive) | 63.2% |
| N#Cc1c(-c2ccccc2)cc(-c2cc(Br)ccc2O)[nH]c1=O | 30.2% (inactive) | 75.4% |
| O=C(O)Cc1c2ccccc2n2c1[nH]c(=O)c1ccccc12 | 35.1% (inactive) | 170% |
| Cc1cc(C=C2C(=O)C=CC2=O)cc(C)c1O | 28.7% (inactive) | 70.7% |
| CC[C@H](CO)Nc1nc(NCc2ccccc2O)c2ncn(C(C)C)c2n1 | 34.4% (inactive) | 146% |
| CC#CC(=O)Nc1cc2c(Nc3ccc(F)c(Cl)c3)ncnc2cn1 | 50.6% (inactive) | 159% |
| COc1ccc2c(c1)c1c3c(c4c5ccccc5n(C)c4c1n2CC(O)CN(C)C)C(=O)NC3=O (centres undefined) | 65.8% (inactive) | 144% |
| COc1cc2nccc(Oc3ccc(NC(=S)NC(=O)c4ccccc4C)cc3)c2cc1OC | 22.3% (inactive) | 80.3% |
| N#C/C(=C(/N)Sc1ccccc1N)c1cccc(C(O)c2ccncc2)c1 (centres undefined) | 49.2% (inactive) | 70% |
| CC(C)(C)c1ccc(S(=O)(=O)Nc2ccc(-n3ccnc3)cc2)cc1 | 37.4% (inactive) | 67.1% |
| CSc1nc(-c2ccnc(NC(C)c3ccccc3)c2)c(-c2ccc(F)cc2)[nH]1 (centres undefined) | 53.6% (inactive) | 77.8% |
| O=C(Nc1ccc(-c2cn[nH]c2)cc1)C1COc2ccccc2O1 (centres undefined) | 48.6% (inactive) | 62.7% |
| COc1cc2ncn(-c3cc(OCc4ccc(S(C)(=O)=O)cc4)c(C(N)=O)s3)c2cc1OC | 30% (inactive) | 67.4% |
| COC1C=CC23c4cc5c(cc4CN(C[C@H]2O)[C@@H]3C1)OCO5 (some centres undefined) | 2.19% (inactive) | 98.9% |
| N#CCCc1ccc2c(c1)-c1[nH]c3ccc([N+](=O)[O-])cc3c1CC(=O)N2 | 64.4% (inactive) | 120% |
| CCCCCCOC(=O)[C@]1(O)C[C@@H]2O[C@@]1(C)n1c3ccccc3c3c4c(c5c6ccccc6n2c5c31)C(=O)NC4 | 55.7% (inactive) | 93.7% |
| COc1cc2ncnc(Nc3cccc(O)c3)c2cc1OC | 52.5% (inactive) | 68.3% |
| O=C(Nc1ccncc1)Nc1c(Cl)cc(Cl)cc1Cl | 41.9% (inactive) | 65.2% |
| O=c1[nH][nH]c2nnc(-c3c(-c4ccccc4)nn4ccccc34)cc12 | 41.8% (inactive) | 101% |
